AMA1 RON2 block = disrupts binding of P. falciparum AMA1 to RON2 | AlphaScreen AMA1-biotinylated RON2 peptide binding | Potency, µM (highest dose often 58.2 µM), inactives show top-dose activity change, negative = inhibition, most hits filed as inhibitors | 360,000 tested, 0.2% active | AID 720542;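 also: 0% = vehicle wells and -100% = peptide control; nearly all actives have a fitted effect of over 45% in size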
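AMA1 (3D7) with his tag at 25 nM final met compounds first, then biotinylated RON2 peptide at 25 nM; detection used donor plus acceptor beads, 10 µg/mL apiece, read by AlphaScreen after 30 min at room temperature.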
SARS PLP yeast = SARS-CoV PLP inhibition in yeast. S. cerevisiae expressing SARS-CoV PLpro, growth rescue. 330,000 tested, 0.19% active. Potency, µM (doses to about 32.9 µM), for the others: at the top dose activity, positive = growth rescue, hits mostly activators; calls by dose curve; also: 0% is about no effect; nearly all actives have a fitted effect of over 55% in size
Pf growth 48h = inhibits P. falciparum growth in the first generation, 48 h; AID 504832; Potency, µM (top dose mostly 28.7 µM), for the others: at the highest dose activity change, negative = inhibition, most hits filed as inhibitors; P. falciparum luciferase growth in erythrocytes, 48 h; 310,000 tested, 5.9% active; also: % is scaled to controls: 0 for no effect and ±100 for the full control effect
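Erythrocytes infected with P. falciparum carrying an integrated firefly luciferase reporter (2% hematocrit, 0.1% parasitemia final) were exposed to compounds in RPMI 1640 with 0.5% Albumax at 37 C, 5% CO2. Growth inhibition was scored as reduced luminescence.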
Pf growth 96h = P. falciparum growth inhibition at 96 hours | P. falciparum luciferase reporter growth, 96 h | Potency, µM (highest dose often 28.7 µM), inactives show at the top dose activity change, negative = inhibition, hits mostly inhibitors | 320,000 tested, 6.9% active; also: % is scaled to controls: 0 for no effect and ±100 for the full control effect
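Parasite growth measured via integrated firefly luciferase reporter in P. falciparum. Infected erythrocytes at 2% hematocrit, 0.05% parasitemia final were treated 96 hours at 37 C under 5% CO2, and luminescence was read.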
* marks the source's active call; other numbers are inactive results; ? = inconclusive; . = no result shown; ! = not confirmed by another sample; [ ] = another dose, or the depositor's remark. Rows were chosen to be rich in hits. Some 9.4% of all compounds tested hit in one or more screens of this group. Unless noted, calls follow the shape of the dose curve; as a rule, active = well fitted curve in the direction sought with a large enough effect; inconclusive = small, poorly fitted or top-dose-only effect, or another doubt; inactive = no such curve, though single readings can be large; an effect the other way counts as inactive or inconclusive. Potency is read from the fitted curve at half-maximal effect.

SMILES | AMA1 RON2 block | SARS PLP yeast | Pf growth 48h | Pf growth 96h
Cc1ccccc1OCC(=O)N1CCCCCCC1 | -3% | -2% | -3% | ?
Cc1cc(C)nc(NC(=O)c2ccc(Cl)c([N+](=O)[O-])c2)n1 | 18% | -1% | ? | ?
O=C(CN1C(=O)CCS(=O)(=O)c2ccccc21)Nc1cccc(Cl)c1 | -1% | 19% | ? | 28%
Cc1ccc(Cn2ccc(NC(=O)c3cc(-c4ccc(F)cc4)on3)n2)cc1 | 3% | 7% | -21% | 3.3µM*
O=C(CCl)Nc1c[nH]c(=O)[nH]c1=O | 1% | -2% | 1.7µM* | 8%
O=C(CSc1nnc(CSc2nc3ccccc3s2)o1)NC1CCCCC1 | -4% | 4% | -27% | 48%
CSCCC(C(=O)NCc1cccs1)N1C(=O)c2ccccc2C1=O (stereo not given) | -7% | 2% | . | 9%
CCCN1CCN(CCCNC(=O)c2cc3c(=O)oc4ccc(C)cc4c3s2)CC1 | -6% | -1% | 13% | ?
Cc1cc(C)n(-c2nc3ccccc3nc2N2CCC(C)CC2)n1 | 20% | -43% | 9.3µM* | .
OC(c1cccc(Cl)c1)c1nccc2ccccc12 (stereo not given) | 25% | 1% | 74% | ?
CCN(CC)S(=O)(=O)c1ccc(N/N=C(\C)c2ccc(OC)cc2O)nc1 | 38% | 10% | 13µM* | ?
COc1ccc(N2CC(C(=O)N[C@@H](CC(C)C)C(=O)NC3CCCCC3)CC2=O)cc1 (stereo not given in full) | 5% | 5% | ? | 15µM*
CN1CCN(c2nc(Nc3cccc(C(F)(F)F)c3)nc(N3CCOCC3)n2)CC1 | ? | -1% | 2.1µM* | 0%
CC(=O)c1ccc(-c2ccc(C(=O)N3CCN(c4ccc(F)cc4)CC3)o2)cc1 | -22% | 0% | -11% | 12µM*
COc1ccc(N2CCN(Cc3cc(=O)oc4cc(C)c(Cl)cc34)CC2)cc1 | 4% | 0% | -5% | 37%
Cc1ccc(C)c(NC(=O)c2cc(-c3cccnc3)nc3ccccc23)c1 | 0% | -6% | 150% | 33%
CCCCc1cc(=O)oc2cc(C)cc(OC(C)C(=O)NCc3ccccn3)c12 (stereo not given) | 17% | -1% | ? | ?
Cc1ccc(NC(=O)N2CCC(c3nc4c(nnn4Cc4cccc(Cl)c4)c(=O)[nH]3)CC2)cc1 | -9% | 0% | 13µM* | 0.029µM*
O=C(O)C(Cc1ccccc1)n1cnnn1 (stereo not given) | 0% | -10% | 16% | 35%
CC(C)(C)NC(=O)c1ccc2c(c1)C1C3CCC(C3)C1C(c1ccccc1)N2 (stereo not given) | 1%[11.6 µM] | -26% | ? | 18%
CC(C)C1=Nc2cccc3cccc(c23)N1 | -6% | -11% | ? | -18%
CN(C)c1ccnc(C(=O)O)c1 | 55% | 0% | 29% | 29%
CCOC(=O)C(C)N1C(=O)S/C(=C/c2cc(C)n(-c3ccccn3)c2C)C1=O (stereo not given) | 8% | -3% | 23% | .
CC1=CC(C)(C)Nc2ccc(OC(=O)C(C)N3C(=O)c4ccccc4C3=O)cc21 (stereo not given) | ? | -8% | 13µM* | ?
CCN(CC(=O)Nc1cccc(S(=O)(=O)N(C)c2ccccc2)c1)Cc1ccccc1 | -4% | 4% | ? | 10µM*
SMILES | AMA1 RON2 block | SARS PLP yeast | Pf growth 48h | Pf growth 96h
CCc1ccc(NC(=O)Cn2c(=O)n(CCCC(=O)NCc3ccco3)c(=O)c3ccccc32)cc1 | 13% | 1% | 2% | 1%
COc1ccc2nc(N3CCOCC3)cc(C)c2c1 | 1% | 5% | . | 315%
CCOC(=O)[C@H]1[C@H]2COc3cc(OC)ccc3[C@@H]2N2C(=O)c3cc(F)c(F)cc3NC(=O)[C@@]12C | -4% | -4% | ? | 13µM*
c1cc2c3c(cccc3c1)NC1(CCCC1)N2 | 10% | . | . | .
O=C(Nc1nc(-c2ccccc2)c(-c2ccccc2)o1)c1ccc(F)cc1 | 99% | -21% | ? | 9.3µM*
CCOC(=O)CNC(=O)c1sc(NC(=O)/C=C/c2ccccc2)nc1C | 5% | -2% | 12% | 25%
CO/N=C/C(c1ncc(C(F)(F)F)cc1Cl)S(=O)(=O)c1ccccc1 (stereo not given) | 7% | -4% | 10µM* | 9.3µM*
CN(Cc1cnc2nc(N)nc(N)c2n1)c1ccc(C(=O)N[C@@H](CCC(=O)O)C(=O)O)cc1 | 3% | . | 0.043µM* | 1.7µM*
C=CCn1nnnc1SCC(=O)Nc1ccc(OC)cc1 | -9% | 0% | 39% | -37%
O=C(COc1ccccc1F)Nc1cc(S(=O)(=O)N2CCOCC2)ccc1N1CCOCC1 | -12% | 0% | 12µM* | ?
O=C(c1c[nH]c2ccccc12)C(O)C(c1ccccc1)N1CCOCC1 (stereo not given) | -5% | 4% | -4% | 13%
CCn1c(SCc2ccc(C#N)cc2)nnc1-c1ccc(S(=O)(=O)N2CCCCC2)cc1 | 3% | 0% | 1.5µM* | -2%
COc1cccc(NS(=O)(=O)c2ccc3[nH]cc(C(=O)NCCc4ccc(C)cc4)c(=O)c3c2)c1 | . | 0% | ? | 12µM*
O=C(Nc1ccccc1)c1cccc(NC(=O)c2ccco2)c1 | -4% | . | . | .
O=C(CCn1cnc2ccccc2c1=O)Nc1nc(-c2ccc(Br)cc2)cs1 | -6%[2.32 µM] | -13% | -5% | 9.3µM*
COc1ccc(-c2cn(-c3ccc(SC(F)F)cc3)c3[n+]2CCC3)cc1OC | -4% | -9% | ? | ?
CC(C)C[C@H](NC(=O)c1[nH]cnc1C(=O)N[C@@H](Cc1ccccc1)C(=O)OC(C)(C)C)C(=O)OC(C)(C)C | 90% | 0% | 9.3µM* | ?
CCOC(=O)C1=C(O)CSC1=Nc1ccc(Cl)cc1 | 17% | ? | 10µM* | 10µM*
COc1ccccc1NC(=O)CC(NCc1ccccc1)C(=O)O (stereo not given) | -2% | 0% | 2% | 2.6µM*
COc1ccc2c(c1OC)C(=O)N1N=C(c3ccccc3)CC21 (stereo not given) | -7% | -8% | 4.1µM* | ?
Cn1cnnc1Sc1ccc(C(=O)NCCC(c2ccccc2)c2ccccc2)cc1[N+](=O)[O-] | -9% | 5% | 8.3µM* | ?
Cc1sc2ncnc(Sc3ccccc3C(=O)Nc3ccc(Br)cc3)c2c1C | -8% | -39% | 9.3µM* | 6.6µM*
CC1=C(C(=O)Nc2ccccc2C(=O)N2CCC(C)CC2)SCCO1 | 12% | 2% | 13µM* | -24%
COc1ccc(C(=O)Cn2nnc(-c3ccccc3NC(=O)C(F)(F)F)n2)cc1 | -2% | -5% | ? | .

Screens deposited in PubChem by National Center for Advancing Translational Sciences (NCATS).
